Bioassay records from PubChem.
A selection: hits, their analogues and other compounds. The true share with any hit is near 6.2%.
KB-V1 MDR tox: qHTS assay for MDR1-selective chemotherapeutics: Primary screen using the drug-selected MDR subline cells KB-V1. KB-V1 MDR cells viability, CellTiter-Glo, 72 h. Potency, µM (series often up to 46.1 µM), actives largely listed as cytotoxic. actives 3.4% (n = 400,000). AID 1347076, 2019; also: nearly all actives have a fitted effect of over 60% in size
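KB-V1 MDR subline cells in DMEM (phenol-red free, 10% FBS) exposed to compounds in qHTS concentration series for 72 h at 37 degrees C. Viability read by CellTiter-Glo luminescence; concentration-effect curves fitted after normalization and correction.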
HT1080 IDH1KD tx: qHTS for induction of synthetic lethality in tumor cells producing 2HG: qHTS for the HT-1080-IDH1KD cell line | HT-1080 IDH1 knockdown viability, ATP luminescence, 48 h | Potency, µM (doses to about 46.1 µM), actives largely listed as cytotoxic | AID 686971, 2013 | actives 2% (n = 360,000)
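After a 2 h attachment period, IDH1KD HT-1080 cells took pin-transferred compound for 48 h at 37 °C; ATP-based luminescence after 10 min room-temperature reagent incubation reported viability.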
KB-3-1 tox: qHTS assay for MDR1-selective chemotherapeutics: Primary screen using the parental adenocarcinoma cell KB-3-1; KB-3-1 viability, CellTiter-Glo ATP luminescence, 72 h; Potency, µM (top dose mostly 46.1 µM), usual class: cytotoxic; actives 1.4% (n = 400,000); also: nearly all actives have a fitted effect of over 60% in size
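KB-3-1 parental drug-naive adenocarcinoma cells in DMEM/10% FBS, incubated 72 h at 37 C with pin-transferred compounds across a concentration series. Viability by CellTiter-Glo luminescence; concentration-response curves fitted after normalization.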
HT1080NT lethal: qHTS for induction of synthetic lethality in tumor cells producing 2HG: qHTS for the HT-1080-NT fibrosarcoma cell line | actives 1.6% (n = 360,000) | Potency, µM (series often up to 46.1 µM), hits mostly cytotoxic | AID 686970, 2013 | HT-1080-NT fibrosarcoma viability, CellTiter-Glo ATP luminescence, 48 h;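 also: NT is the 2HG producing partner of a matched IDH1 knockdown line; nearly all actives have a fitted effect of over 55% in size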
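HT-1080-NT fibrosarcoma cells (2HG-overproducing), 750 cells/well in RPMI with 5% FBS, dosed after 2 h and incubated 48 h at 37C. CellTiter-Glo luminescence normalized to DMSO and no-cell wells; concentration-response curves fitted and classed.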
S2 tox: Viability Counterscreen for Primary qHTS for Inhibitors of ATXN expression; S2 cells (HEK-293 line with an ATXN2-luciferase reporter) viability, CellTiter-Fluor protease fluorescence, 24 h; Potency, µM (highest dose often 56.7 µM), hits mostly cytotoxic; actives 0.49% (n = 400,000); AID 651635, 2014; also: nearly all actives have a fitted effect of over 40% in size
ATXN2 expr inh: Primary qHTS for Inhibitors of ATXN expression; HEK-293 ATXN2-luciferase reporter, luminescence, 24 h; Potency, µM (top dose mostly 57 µM), actives largely listed as inhibitors; actives 0.72% (n = 360,000); AID 1745845, 2022; also: nearly all actives have a fitted effect of over 55% in size
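qHTS (up to 57 uM final) was run with 24 h compound exposure of reporter cells at 37 °C. Each well was multiplexed: SteadyGlo luminescence measured ATXN2-luciferase expression after a fluorogenic Gly-Phe-AFC viability readout (25 uM final).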
Large screens that a line does not name were inactive. Calls follow the shape of the dose curve; as a rule, active = well fitted curve in the direction sought with a large enough effect; inconclusive = small, poorly fitted or top-dose-only effect, or another doubt; inactive = no such curve, though single readings can be large; an effect the other way counts as inactive or inconclusive.

Cc1cc(C)c(NC(=O)C(C)n2c(=O)cc(-c3ccccc3)c3c(C)nn(C)c32)c(C)c1 (stereo not given)	none (no result: HT1080 IDH1KD tx, HT1080NT lethal)
O=S(=O)(CC(CN1CCOCC1)N1CCOCC1)c1ccccc1 (stereo not given)	none (no result: ATXN2 expr inh)
OC(CNCc1cccc(Cl)c1)c1ccccc1 (stereo not given)	KB-V1 MDR tox inconclusive
Cc1cccc(C)c1NC(=O)CCC(=O)N1Cc2ccccc2Oc2ncccc21	none (no result: HT1080 IDH1KD tx, HT1080NT lethal)
CCOC(=O)c1cnc(-n2nc(C)cc2C)nc1NCCO	KB-V1 MDR tox inconclusive
COc1ccccc1N(C(=O)CCl)c1cn(C(C)=O)c2ccccc12	KB-V1 MDR tox 15µM, HT1080 IDH1KD tx 7.3µM, KB-3-1 tox inconclusive, HT1080NT lethal 1.5µM, S2 tox 6.3µM (no result: ATXN2 expr inh)
COc1cc2c(c(OC)c1OC)-c1ccc(NCc3ccccc3)c(=O)cc1C(NC(C)=O)CC2 (stereo not given)	HT1080 IDH1KD tx 2.3µM, KB-3-1 tox 1.2µM, HT1080NT lethal 3.7µM (no result: ATXN2 expr inh)
CCC(C)NC(=O)CC(NS(=O)(=O)c1ccc(C)cc1)c1ccc(OC)cc1 (stereo not given)	KB-V1 MDR tox 8.2µM
COc1ccc(OC)c(/C=C/c2c3ccccc3cc[n+]2C)c1	KB-3-1 tox inconclusive (no result: HT1080 IDH1KD tx, HT1080NT lethal, S2 tox, ATXN2 expr inh)
CC1CCC(C(=O)c2c(O)c3ccccc3oc2=O)CC1 (stereo not given)	KB-V1 MDR tox 3.66µM, KB-3-1 tox inconclusive
O=C(Nc1ccc(F)c(Cl)c1)Nc1csc2ccccc12	KB-V1 MDR tox 12µM, HT1080 IDH1KD tx 6.5µM, KB-3-1 tox inconclusive, HT1080NT lethal 9.2µM
CNC[C@H](O)[C@@H](O)[C@H](O)[C@H](O)CO	none (no result: KB-V1 MDR tox, HT1080 IDH1KD tx, KB-3-1 tox, HT1080NT lethal)
Clc1ccc(C[n+]2cc(-c3ccccc3)n3c2CCC3)cc1Cl	HT1080 IDH1KD tx inconclusive, KB-3-1 tox inconclusive, HT1080NT lethal inconclusive
CCOC(=O)c1cnc(-n2nc(C)cc2C)nc1NCc1ccccc1	KB-V1 MDR tox 0.92µM, KB-3-1 tox inconclusive, S2 tox inconclusive, ATXN2 expr inh inconclusive
COC(=O)C(C)N1C(=O)S/C(=C/c2cc(C)n(C(C)C)c2C)C1=O (stereo not given)	KB-V1 MDR tox 4.1µM, KB-3-1 tox inconclusive
CCOc1cccc2sc(N(CCCN(C)C)C(=O)c3ccc(C(=O)c4ccccc4)cc3)nc12	HT1080 IDH1KD tx inconclusive, HT1080NT lethal 25.9µM, S2 tox inconclusive, ATXN2 expr inh inconclusive
COc1ccc(Nc2nc3cc(-c4sccc4C)sc3c(=O)n2C)cc1OC	KB-V1 MDR tox 6.5µM, HT1080 IDH1KD tx 1.3µM, KB-3-1 tox 5.8µM, HT1080NT lethal inconclusive
CCc1ccc(NC(=O)CCCc2nc(-c3ccco3)no2)cc1	none (no result: HT1080 IDH1KD tx, HT1080NT lethal)
COc1ccc(-n2c(C)c([N+](=O)[O-])c3ccc(O)cc32)cc1	none (no result: KB-V1 MDR tox, HT1080 IDH1KD tx, KB-3-1 tox, HT1080NT lethal, S2 tox)
CC(=O)C1=C(C)NC(SCC(=O)c2ccc(Cl)cc2)=C(C#N)C1CC(C)C (stereo not given)	KB-V1 MDR tox 21µM
Cc1ccc(-c2csc(-c3cc4c([nH]c3=O)CC(c3ccccc3)CC4=O)n2)cc1 (stereo not given)	KB-V1 MDR tox inconclusive, KB-3-1 tox 0.82µM (no result: HT1080 IDH1KD tx, HT1080NT lethal)
O=S(=O)(c1ccc(Cl)cc1)c1nnn2c1nc(NC1CCCCC1)c1sccc12	none (no result: HT1080 IDH1KD tx, HT1080NT lethal, S2 tox, ATXN2 expr inh)
COc1cc(SC)ccc1C(=O)Nc1nc2ccccc2[nH]1	KB-V1 MDR tox inconclusive, HT1080 IDH1KD tx 1.5µM, KB-3-1 tox 2.9µM, HT1080NT lethal 1.6µM, ATXN2 expr inh 0.32µM
Cc1ccc(NC(=O)CSc2nc3ccccc3c3nc(CCc4c(C)n[nH]c4C)nn23)cc1F	HT1080 IDH1KD tx 7.9µM, S2 tox inconclusive
COc1ccc(CNCCC(c2ccc(F)cc2)c2ccc(OC)cc2)cc1 (stereo not given)	KB-V1 MDR tox inconclusive, HT1080 IDH1KD tx 20.6µM, KB-3-1 tox 23.1µM, HT1080NT lethal 20.6µM
C=CCOC(=O)C1=C(C)NC(=S)NC1/C=C/c1ccccc1 (stereo not given)	HT1080 IDH1KD tx inconclusive, HT1080NT lethal 13µM
O=C1CC(c2ccccc2)CC(O)=C1C=NCc1ccccc1Cl (stereo not given)	KB-V1 MDR tox inconclusive, HT1080 IDH1KD tx inconclusive, KB-3-1 tox inconclusive, HT1080NT lethal 5.6µM
Cc1cccn2c(=O)c(C(=O)NC3CCCCC3C)c(O)nc12 (stereo not given)	KB-V1 MDR tox 16µM, HT1080 IDH1KD tx inconclusive, KB-3-1 tox inconclusive
CCCCOC(=O)Cn1nnc2sc(-c3ccccc3)cc2c1=O	none (no result: HT1080 IDH1KD tx, HT1080NT lethal)
CN(C)[C@@H]1C(=O)C(C(=O)NCN2CCCC2)=C(O)[C@@]2(O)C(=O)C3=C(O)c4c(O)cccc4[C@@](C)(O)C3C[C@@H]12 (stereo not given in full)	none (no result: KB-V1 MDR tox, HT1080 IDH1KD tx, KB-3-1 tox, HT1080NT lethal)
Cc1cc(=O)n2[nH]c(N)c(N=Nc3ccccc3F)c2n1	KB-V1 MDR tox inconclusive, HT1080 IDH1KD tx inconclusive, KB-3-1 tox 21µM, HT1080NT lethal inconclusive, S2 tox inconclusive
CC(C)(C)c1ccc(C(=O)C[n+]2cc(Br)cc(Br)c2)cc1	none (no result: HT1080 IDH1KD tx, HT1080NT lethal, S2 tox, ATXN2 expr inh)
COc1ccc(Nc2ccc(S(=O)(=O)N3CCCCC3)cc2[N+](=O)[O-])cc1OC	KB-3-1 tox inconclusive, S2 tox inconclusive
CC[n+]1cccc(Br)c1	none (no result: HT1080 IDH1KD tx, HT1080NT lethal, S2 tox, ATXN2 expr inh)
COc1ccc(N=Nc2ccc(O)c3ncccc23)cc1	HT1080 IDH1KD tx 4.6µM, HT1080NT lethal inconclusive, S2 tox inconclusive (no result: ATXN2 expr inh)
CSc1ncc(Cl)c(C(=O)Nc2nnc(SC)s2)n1	none
COc1cc(/C=C(\C#N)c2nc3ccc(C)cc3[nH]2)c([N+](=O)[O-])cc1OC	HT1080 IDH1KD tx inconclusive
C#CCOCCOCCOCCNc1nc(N2CCN(C(=O)CCCCCCCCCCNC(=O)[C@H](CCCCN)n3cc(C[C@@H](C)CC)nn3)CC2)nc(N2CCN(C(=O)CCCCCCCCCCNC(=O)[C@@H]([C@H](C)O)n3cc(C)nn3)CC2)n1	KB-V1 MDR tox 9.2µM, HT1080 IDH1KD tx inconclusive, KB-3-1 tox inconclusive, HT1080NT lethal inconclusive, S2 tox 10µM, ATXN2 expr inh 10µM
CCN(CC)CCNC(=O)C1CCN(S(=O)(=O)c2c(C)noc2/C=C/c2ccccc2F)CC1	KB-V1 MDR tox inconclusive, HT1080 IDH1KD tx inconclusive, HT1080NT lethal inconclusive, S2 tox inconclusive, ATXN2 expr inh 13µM
O=C(O)c1ccc(OCCN2CCCCC2)cc1	none (no result: KB-V1 MDR tox, HT1080 IDH1KD tx, KB-3-1 tox, HT1080NT lethal)
